These results are taken from ChEMBL document CHEMBL1201862, “PubChem BioAssay data set” (2004).

Among all 57,000 sequences or so, about 5,100 (8.9%) were called active. Cut-off read from the data, not from the text of the source: active = GI50 up to about 1.1 µM and inactive = higher. These entries were drawn from the full list. Potency and affinity values are given separately.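 Compound exposure: 48 hours, 5 concentrations, 96-well plates. The concentration for 50% growth inhibition is given as GI50.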

For the test, the system named is HCT-116. The experiment in a line: NCI tumour cell line growth inhibition, 48 h.
Regarding “[Bis(aminomethyl)tetramethylenesilane]dichloropaltinum(II), CHEMBL2146205”, the GI50 turned out to be 11.5 µM.
“[Bis(aminomethyl)pentamethylenesilane]dichloropaltinum(II), CHEMBL2146202” registered a GI50 of 2.48 µM.
To CISPLATIN, CHEMBL11359 belongs 4.12 µM.
Under “mu-(1,7-nanodiamine-N,N')bis-(cis-aminedichloroplatimum (II)), CHEMBL2146215” stands 41.3 µM; under “[Bis(aminomethyl)pentamethylenesilane]tetrachloropaltinum(IV), CHEMBL2146204”, 1.13 µM; under “[Bis(aminomethyl)dimethylsilane]tetrachloroplatinum(IV), CHEMBL2146190”, 8.77 µM.
“[Bis(aminomethyl)diethylsilane]tetrachloroplatinum(IV), CHEMBL2146203” showed a GI50 of 3.94 µM.
In the case of “[Bis(aminomethyl)tetramethylenesilane]tetrachloropaltinum(IV), CHEMBL2146189”, the GI50 turned out to be 4.18 µM.
